# The sample as a whole holds a higher share of hits than the screen did.
# aSyn yeast rescue: inhibitors of alpha-synuclein toxicity in yeast | S. cerevisiae alpha-synuclein toxicity rescue, BacTiter-Glo growth, 24 h | Potency, µM (series often up to 46.1 µM), hits mostly activators | actives 0.02% (n = 94,000) | AID 1347070; active = well fitted activation curve with a large enough effect; also: 0% is about no effect
#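 Growth restoration measured by BacTiter-Glo luminescence after 24 hr at 30 deg C; alpha-synuclein yeast, raffinose-pregrown to mid-log, were added at OD600=0.02 in galactose medium onto pinned compounds.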
# Numbers without * were called inactive; i = inactive. Potency is read from the fitted curve at half-maximal effect.
SMILES,aSyn yeast rescue
CCc1cccc(NC(=O)CN2C(=O)CN=C(c3ccccc3F)c3cc(Cl)ccc32)c1,20µM*
Cc1cccc(CN2C(=O)CN=C(c3ccccc3)c3cc(Cl)ccc32)c1,i
CCOC(=O)c1ccc(NC(=O)c2cccn(Cc3ccccc3F)c2=O)cc1,i
O=C(COc1cc(Cl)ccc1Cl)Nc1ccc(Cl)cc1C(=O)c1ccccc1,i
O=C1CN=C(c2ccccc2)c2cc(Cl)ccc2N1Cc1ccc(Cl)cc1,i
